Compounds without any hit were thinned out: in the full panel of roughly 83,000, 20% have a hit.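 96-well plates, one dose, 48 hours. Percent growth reported; active if below 10.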 Values without a mark were called inactive. Calls of active or inactive are those of the source.

The text below walks through data of PubChem BioAssay (NCI).

Among the test systems are NCI-H23 lung; NCI-H226 lung; NCI-H322M lung; HOP-62 NSCLC; NCI-H460 lung; NCI-H522 lung; A549/ATCC NSCLC; 786-0 renal; COLO 205 colon; DU-145 prostate; K-562 leukemia; MALME-3M melanoma; MDA-MB-231 breast; RXF 393 renal; SF-268 CNS; SF-539 CNS; UACC-257 melanoma; M14 melanoma; SF-295 CNS.
Holding throughout (assay): NCI-60 one-dose screen, 48 h (100 = growth as untreated, 0 = no growth, -100 = all killed)
Common to all, as to details: 10 µM

For the compound `C#CC(C(C)C)N(CCO)CCCC` (stereo not drawn), the growth is 120% in the experiment with NCI-H23 lung; 96.6% with NCI-H226 lung; 107% with NCI-H322M lung; 98.8% in the experiment on HOP-62 NSCLC; 101% with NCI-H460 lung; 107% in the experiment on NCI-H522 lung. Moreover, the growth was 95.8% with A549/ATCC NSCLC; 108% in the experiment on 786-0 renal; 108% in the experiment with COLO 205 colon; 112% in the experiment with DU-145 prostate; 102% with K-562 leukemia; 116% with MALME-3M melanoma. Moreover, the growth in the experiment on MDA-MB-231 breast is 113%; with RXF 393 renal, 100%; with SF-268 CNS it was 102%; in the experiment with SF-539 CNS, 90.4%; with UACC-257 melanoma, 97.4%; in the experiment with M14 melanoma it was 108%.

Regarding `Nc1nc(OCc2ccccc2)c2[nH]cnc2n1`, the growth with NCI-H23 lung was 93.6%; in the experiment on NCI-H226 lung, 96%; with NCI-H322M lung, 118%; in the experiment with HOP-62 NSCLC, 100%; in the experiment with NCI-H460 lung, 107%; with NCI-H522 lung, 86.5%. The growth was 105% in the experiment with A549/ATCC NSCLC; 87.1% in the experiment on 786-0 renal; 114% with COLO 205 colon; 99.2% with DU-145 prostate; 80.4% in the experiment on K-562 leukemia; 98.3% with MALME-3M melanoma. The growth in the experiment on MDA-MB-231 breast was 97.9%; with RXF 393 renal, 98.8%; with SF-268 CNS, 109%; in the experiment on SF-295 CNS, 96.8%; in the experiment on SF-539 CNS, 89.7%; in the experiment with UACC-257 melanoma, 97.8%. The growth in the experiment with M14 melanoma is 90.6%.

In the case of `COc1cc2cc(c1Cl)N(C)C(=O)C[C@H](OC(=O)[C@H](C)N(C)C(C)=O)[C@]1(C)O[C@H]1[C@H](C)[C@@H]1C[C@@](O)(NC(=O)O1)[C@H](OC)C=C/C=C(\C)C2`, the growth with NCI-H23 lung is 31.1%; in the experiment with NCI-H226 lung it was 3.37% (active); with NCI-H322M lung, 31.5%; in the experiment on HOP-62 NSCLC it was 14%; in the experiment on NCI-H460 lung, 2.87% (active); in the experiment with NCI-H522 lung it was -60.8% (active). The growth in the experiment with A549/ATCC NSCLC was 38.3%; in the experiment with 786-0 renal, 10.6%; in the experiment with COLO 205 colon, -51.3% (active); in the experiment with DU-145 prostate it was -40.4% (active); in the experiment with K-562 leukemia, -2.18% (active); in the experiment on MALME-3M melanoma it was 33.7%. The growth in the experiment with MDA-MB-231 breast is -13.1% (active); with RXF 393 renal, 13.3%; in the experiment with SF-268 CNS, 23.5%; with SF-295 CNS it was -13.8% (active); in the experiment with SF-539 CNS, -23.5% (active); in the experiment on UACC-257 melanoma it was 12.4%. In addition, the growth in the experiment with M14 melanoma was -26.2% (active).

Turning to `Cc1cc(N2CCC(N3CCCC3)CC2)nc(/N=C(\N)Nc2ccc(Cl)c(Cl)c2)n1`, the growth with NCI-H23 lung was 56.8%; with NCI-H226 lung, 84.6%; in the experiment on NCI-H322M lung, -30.6% (active); in the experiment on HOP-62 NSCLC, -8.02% (active); with NCI-H460 lung, -67.8% (active); with NCI-H522 lung it was -66.4% (active). Also, the growth was -22.1% (active) in the experiment on A549/ATCC NSCLC; -54.3% (active) with 786-0 renal; -82.3% (active) in the experiment with COLO 205 colon; 16.3% with DU-145 prostate; -44.4% (active) in the experiment with K-562 leukemia; -58.1% (active) with MDA-MB-231 breast. Besides, the growth with RXF 393 renal is -69.7% (active); in the experiment with SF-268 CNS, -4.09% (active); in the experiment with SF-295 CNS, -96.2% (active); in the experiment with SF-539 CNS it was -84.7% (active); in the experiment with UACC-257 melanoma, -78.5% (active); in the experiment on M14 melanoma it was -85.9% (active).

In the case of `C=C[Si](OC(C)=O)(OC(C)=O)OC(C)=O`, the growth in the experiment with NCI-H23 lung is 106%; in the experiment with NCI-H226 lung, 111%; in the experiment with NCI-H322M lung it was 87.6%; in the experiment on HOP-62 NSCLC, 89.5%; in the experiment on NCI-H460 lung, 103%; in the experiment with NCI-H522 lung, 88.7%. The growth was 104% with A549/ATCC NSCLC; 98.5% with 786-0 renal; 107% with COLO 205 colon; 116% in the experiment with DU-145 prostate; 98.7% in the experiment on K-562 leukemia; 85.6% in the experiment with MALME-3M melanoma. Also, the growth was 118% in the experiment on MDA-MB-231 breast; 117% in the experiment on RXF 393 renal; 99.4% in the experiment with SF-268 CNS; 96.9% in the experiment with SF-295 CNS; 96.8% in the experiment on SF-539 CNS; 105% with UACC-257 melanoma. In addition, the growth with M14 melanoma is 99.5%.

As to `COC(=O)c1cccnc1`, the growth with NCI-H23 lung was 95.6%; in the experiment on NCI-H226 lung, 98%; in the experiment with NCI-H322M lung, 106%; in the experiment with HOP-62 NSCLC, 99.4%; in the experiment with NCI-H460 lung it was 105%; in the experiment on NCI-H522 lung, 78.2%. Further, the growth in the experiment with A549/ATCC NSCLC was 91.9%; in the experiment with 786-0 renal, 87.1%; with COLO 205 colon, 95.3%; with DU-145 prostate it was 107%; in the experiment with K-562 leukemia, 113%; in the experiment on MALME-3M melanoma, 112%. Further, the growth was 100% with MDA-MB-231 breast; 105% with RXF 393 renal; 95.4% with SF-268 CNS; 110% in the experiment on SF-295 CNS; 91.1% in the experiment with SF-539 CNS; 90.4% in the experiment on UACC-257 melanoma. Besides, in the experiment on M14 melanoma, the growth is 93.9%.

In the case of `CC1(C)/C(=C\CO)C2CCC1C2` (stereo not drawn), the growth is 103% with NCI-H23 lung; 98.1% with NCI-H226 lung; 103% with NCI-H322M lung; 96.8% in the experiment with HOP-62 NSCLC; 115% in the experiment with NCI-H460 lung; 88.8% in the experiment on NCI-H522 lung. The growth in the experiment with 786-0 renal was 101%; in the experiment on COLO 205 colon, 111%; with DU-145 prostate, 120%; with K-562 leukemia, 105%; in the experiment on MALME-3M melanoma, 103%; in the experiment with MDA-MB-231 breast, 112%. In addition, the growth in the experiment with RXF 393 renal was 113%; with SF-268 CNS it was 111%; in the experiment with SF-295 CNS it was 120%; in the experiment with SF-539 CNS, 109%; in the experiment with UACC-257 melanoma it was 132%; in the experiment on M14 melanoma it was 103%.

Consider `COC(=O)c1ccc(NC(=O)CCl)cc1`, for which the growth in the experiment with NCI-H23 lung is 85.3%; in the experiment on NCI-H226 lung it was 118%; in the experiment on NCI-H322M lung, 95.7%; in the experiment on HOP-62 NSCLC it was 88.5%; in the experiment with NCI-H460 lung, 47.5%; with A549/ATCC NSCLC, 79.2%. Further, the growth is 93.5% with 786-0 renal; 103% with COLO 205 colon; 103% in the experiment on DU-145 prostate; 70.9% in the experiment with K-562 leukemia; 79.9% in the experiment with MALME-3M melanoma; 64.9% with MDA-MB-231 breast. For the same compound, the growth in the experiment with RXF 393 renal is 95.7%; in the experiment on SF-268 CNS, 89.5%; in the experiment with SF-295 CNS it was 69.3%; in the experiment with SF-539 CNS, 96.7%; in the experiment on UACC-257 melanoma it was 60.4%; in the experiment with M14 melanoma, 90.4%.
